From PubChem BioAssay
Calls of active or inactive are those of the source. Unless noted, how the calls were made is not given here.

What was measured:
[1] = HepG2 liver cancer cell viability effects, profiling panel, resazurin fluorescence, 24 h, PK04 Diversity Set (AID 1172); settings: higher = more signal
[2] = basal S. cerevisiae growth modulation, no modifier, primary screen, OD600, strain BY4716, 24 h, basal condition (AID 1173); settings: OD600, 24 h, higher = more signal, called active from +8 up or from −8 down
[3] = MM1S myeloma cell viability, profiling panel, resazurin fluorescence, basal, 24 h, PK04 Diversity Set (AID 1174); settings: higher = more signal, called active from +8 up or from −8 down;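 further: MM1S multiple myeloma cell line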
[4] = biological target: Dihydroorotate dehydrogenase (quinone), mitochondrial (Plasmodium falciparum (isolate 3D7)) (UniProt Q08210); assay: PfDHODH enzyme inhibitors, primary screen, biochemical, C-terminal His tag, absorbance 600 nm (AID 1175); settings: DCIP absorbance 600 nm, higher = more signal, called active from +8 up or from −8 down;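 further: recombinant parasite enzyme with a five histidine tag at its C terminus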
[5] = P. aeruginosa biofilm formation inhibitors, primary screen, strain PAO1, LB-PBS medium, absorbance 600 nm (AID 1176); settings: P. aeruginosa PAO1 growth/biofilm, A600, 12 h; higher = more signal
[6] = S. cerevisiae RM11-1a growth modifiers, primary screen, strain RM11-1a, OD600, basal, 24 h (AID 1177); settings: OD600, 24 h, higher = more signal, called active from +8 up or from −8 down;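 further: cultures grown under basal conditions with no added stressor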
[7] = E. coli acrAB mutant growth effects, primary screen, E. coli filamentation inducers, strain DRC39, OD650, 24 h (AID 1178); settings: higher = more signal, called active from +8 up or from −8 down;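 further: growth measured as culture turbidity by optical density at 650 nm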
[8] = E. coli acrAB mutant growth effects, primary screen, E. coli filamentation inducers, strain DRC39, OD650, 48 h (AID 1179);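 further: screen aims at cell division blockers that make cells filament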; settings: E. coli DRC39 delta-acrAB growth, higher = more signal, called active from +8 up or from −8 down
[9] = RPMI8226 myeloma cell viability, profiling panel, resazurin fluorescence, basal, 24 h, PK04 Diversity Set (AID 1180); settings: higher = more signal;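 further: RPMI8826 multiple myeloma cell line at 5000 cells per well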
[10] = biological target: E3 ubiquitin-protein ligase XIAP (Homo sapiens) (UniProt P98170); assay: XIAP binders, primary screen, biophysical, small-molecule microarray, fluorescence 635 nm (AID 1181); settings: small-molecule microarray binding, higher = more signal;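 further: score merges 667 nm emission and signal to noise over triplicate slides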
[11] = test system: XIP peptide (Xip251-270) binding; assay: small-molecule binders of XIP peptide, primary screen, biochemical, small-molecule microarray, fluorescence 635/667 nm, 0.1 µg/mL protein (AID 1182); settings: fluorescent protein binding, 635 nm, higher = more signal, called active from +8 up or from −8 down
XIP peptide (Xip251-270) = assay: small-molecule binders of XIP peptide, primary screen, biochemical, small-molecule microarray, fluorescence 635/667 nm, 0.5 µg/mL protein (AID 1183); settings: small-molecule microarray binding, fluorescence 635 nm; higher = more signal
[12] = Plasmodium falciparum growth inhibition, primary screen, strain 3D7, DAPI fluorescence, 100 nL (AID 1184);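 further: parasites grown inside human red blood cells in medium with human serum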; settings: P. falciparum 3D7 growth, 3 d, higher = more signal
[13] = biological target: Homeobox protein Hox-A13 (Mus musculus) (UniProt Q62424); assay: inhibitors of HoxA13-DNA binding, primary screen, biochemical, fluorescence polarization, labeled oligonucleotide (AID 1185); settings: 15 min, higher = more signal, called active from +8 up or from −8 down
Chain of Homeobox protein Hox-A13 (Mus musculus) (Q62424 whole entry, looked up): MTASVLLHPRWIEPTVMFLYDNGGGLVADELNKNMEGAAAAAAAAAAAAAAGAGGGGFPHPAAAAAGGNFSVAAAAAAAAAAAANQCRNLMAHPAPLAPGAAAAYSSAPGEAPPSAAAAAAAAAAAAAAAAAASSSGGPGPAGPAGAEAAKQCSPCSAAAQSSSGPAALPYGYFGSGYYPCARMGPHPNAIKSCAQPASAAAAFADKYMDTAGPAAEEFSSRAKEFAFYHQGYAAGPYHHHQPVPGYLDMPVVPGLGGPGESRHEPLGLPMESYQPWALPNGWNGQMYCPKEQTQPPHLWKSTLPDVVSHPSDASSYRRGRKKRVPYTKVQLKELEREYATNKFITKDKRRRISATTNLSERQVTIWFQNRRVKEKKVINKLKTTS

Chain of Dihydroorotate dehydrogenase (quinone), mitochondrial (Plasmodium falciparum (isolate 3D7)) (Q08210 whole entry, looked up): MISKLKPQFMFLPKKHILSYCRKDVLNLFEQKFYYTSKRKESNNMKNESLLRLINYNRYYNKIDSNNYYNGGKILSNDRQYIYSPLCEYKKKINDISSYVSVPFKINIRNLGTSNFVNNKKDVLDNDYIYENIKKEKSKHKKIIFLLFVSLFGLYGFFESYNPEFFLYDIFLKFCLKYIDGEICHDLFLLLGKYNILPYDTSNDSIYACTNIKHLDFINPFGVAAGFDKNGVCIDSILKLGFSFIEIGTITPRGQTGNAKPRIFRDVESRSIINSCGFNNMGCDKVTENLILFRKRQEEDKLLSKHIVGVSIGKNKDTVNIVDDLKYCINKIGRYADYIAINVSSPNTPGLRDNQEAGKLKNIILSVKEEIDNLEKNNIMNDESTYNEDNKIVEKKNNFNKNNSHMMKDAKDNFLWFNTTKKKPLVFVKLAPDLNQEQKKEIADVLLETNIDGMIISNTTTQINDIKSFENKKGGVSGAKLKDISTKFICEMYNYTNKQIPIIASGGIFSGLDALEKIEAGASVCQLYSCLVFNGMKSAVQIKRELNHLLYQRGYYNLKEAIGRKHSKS
Chain of E3 ubiquitin-protein ligase XIAP (Homo sapiens) (P98170 whole entry, looked up): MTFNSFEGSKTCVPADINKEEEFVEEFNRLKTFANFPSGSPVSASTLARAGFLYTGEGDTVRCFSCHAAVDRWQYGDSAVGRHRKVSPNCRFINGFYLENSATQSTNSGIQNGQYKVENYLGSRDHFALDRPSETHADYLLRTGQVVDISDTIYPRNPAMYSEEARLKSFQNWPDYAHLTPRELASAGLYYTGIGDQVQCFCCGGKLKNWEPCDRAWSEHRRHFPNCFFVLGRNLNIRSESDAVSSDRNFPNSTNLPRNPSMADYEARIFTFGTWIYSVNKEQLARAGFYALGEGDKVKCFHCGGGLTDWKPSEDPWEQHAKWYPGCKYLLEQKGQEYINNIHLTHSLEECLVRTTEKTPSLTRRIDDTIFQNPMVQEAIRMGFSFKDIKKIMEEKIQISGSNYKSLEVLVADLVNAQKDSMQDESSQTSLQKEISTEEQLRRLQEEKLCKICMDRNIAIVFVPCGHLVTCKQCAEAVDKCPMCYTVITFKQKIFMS

| SMILES | z-score [1] | z-score [2] | z-score [3] | composite z-score [4] | z-score [5] | z-score [6] | z-score [7] | z-score [8] | z-score [9] | composite z-score [10] | composite z-score [11] | composite z-score (XIP peptide (Xip251-270)) | z-score [12] | z-score [13] |
| --- | --- | --- | --- | --- | --- | --- | --- | --- | --- | --- | --- | --- | --- | --- |
| CCOC(=O)NN=C1C[C@@H](O)[C@@H](O)[C@@H]2[C@@H]3C(=O)N(CC)C(=O)[C@@H]3CC[C@H]12 | -0.635 | 0.467 (inactive) | -2.97 (inactive) | 0.463 (inactive) | 0.0578 (inactive) | 0.355 (inactive) | 0.334 (inactive) | 0.388 (inactive) | -1.04 | 0.0119 | 0.124 (inactive) | -0.379 | 0.613 | 0.368 (inactive) |
| CC(=O)OC[C@H]1O[C@H](CC=NOC(C)CN2CCCCc3nc(C)c(C)cc32)C=C[C@@H]1OC(C)=O (some centres undefined) | 0.351 | 0.515 (inactive) | 0.535 (inactive) | -0.582 (inactive) | -0.266 (inactive) | 0.575 (inactive) | 0.132 (inactive) | -0.269 (inactive) | 0.46 | 0.23 | 0.231 (inactive) | 0.646 | -0.445 | -3.74 (inactive) |
| CCN1C(=O)[C@H]2[C@H]3[C@H](O)[C@H](O)CC(=NNC(=O)OCc4ccccc4)[C@@H]3CC[C@H]2C1=O | -0.501 | 0.226 (inactive) | -0.453 (inactive) | -0.283 (inactive) | -0.814 (inactive) | -0.338 (inactive) | 0.313 (inactive) | 0.0507 (inactive) | -0.747 | -0.0476 | -0.425 (inactive) | -0.0369 | 1.14 | -0.144 (inactive) |
| CCN1C(=O)[C@H]2[C@H]3[C@H](O)[C@H](O)CC(=NOCC(C)C)[C@H]3CC[C@H]2C1=O | -0.259 | -0.36 (inactive) | -0.929 (inactive) | -0.649 (inactive) | -0.225 (inactive) | -0.117 (inactive) | 0.645 (inactive) | 0.568 (inactive) | -0.971 | -0.122 | -0.583 (inactive) | -0.122 | 1.82 | 0.204 (inactive) |
| CSCC[C@@H]1NC(=O)CC=C[C@@H](C)COC(=O)[C@H](C)COC1=O | 0.376 | -1.59 (inactive) | 0.745 (inactive) | -0.766 (inactive) | 0.483 (inactive) | -2.43 (inactive) | 1.17 (inactive) | -0.216 (inactive) | -0.135 | 0.418 | 0.439 (inactive) | 0.8 | 0.461 | 0.0971 (inactive) |
| C#CCCCON=C1[C@H]2CCn3c(=O)n(Cc4cc5c(cc4Cl)OCO5)c(=O)n3[C@H]2[C@H](O)[C@@H]2O[C@H]12 | -0.242 | 0.606 (inactive) | -0.16 (inactive) | 0.605 (inactive) | -0.106 (inactive) | 0.432 (inactive) | 0.313 (inactive) | -0.506 (inactive) | 0.0334 | -0.168 | -0.18 (inactive) | 0.278 | -0.579 | -0.911 (inactive) |
| C[C@@H]1CC[C@H]2C(=O)N3[C@@H](CC[C@@H](C)[C@@H]3c3ccc(Br)cc3)C(=O)N2[C@H]1c1ccc(Br)cc1 | -0.346 | 0.0314 (inactive) | 0.208 (inactive) | 0.553 (inactive) | -0.27 (inactive) | 0.973 (inactive) | -0.124 (inactive) | -1.38 (inactive) | 0.102 | -0.0056 | -0.22 (inactive) | 0.335 | -0.212 | -3.21 (inactive) |
| O=C1[C@H]2[C@H]3[C@H](O)[C@H](O)CC(=NOC[C@@H](O)COCc4ccco4)[C@@H]3CC[C@H]2C(=O)N1C1CCCCC1 | -0.31 | 0.446 (inactive) | -0.226 (inactive) | -0.308 (inactive) | 0.0457 (inactive) | 0.153 (inactive) | 0.326 (inactive) | 0.132 (inactive) | -0.415 | -0.28 | 0.288 (inactive) | 0.306 | 1.7 | -4.42 (inactive) |
| C[C@H]1CC[C@H]2C(=O)O[C@H](CO)CN2[C@@H]1c1ccc(Br)cc1 | 0.72 | -8.2 (active) | 0.678 (inactive) | 0.586 (inactive) | 0.441 (inactive) | -0.356 (inactive) | 0.342 (inactive) | -0.016 (inactive) | -0.817 | 0.0733 | -0.0442 (inactive) | -0.127 | 0.389 | -3.98 (inactive) |
| CC(C)(C)N1C(=O)[C@H]2[C@H]3[C@H](O)[C@H](O)CC(=NOC[C@@H](O)COCc4ccco4)[C@H]3CC[C@H]2C1=O | -0.488 | 0.262 (inactive) | -0.622 (inactive) | 0.748 (inactive) | -0.0606 (inactive) | 0.0001 (inactive) | -0.0207 (inactive) | -0.149 (inactive) | -0.583 | -0.334 | 0.0133 (inactive) | 0.72 | -0.62 | 0.976 (inactive) |
| COC(=O)[C@@H]1CC[C@H](C)[C@@H](c2ccc(Br)cc2)N1C[C@@H](O)CN=[N+]=[N-] | -0.36 | -11.9 (active) | 0.506 (inactive) | -3.04 (inactive) | 0.733 (inactive) | -0.492 (inactive) | -1.47 (inactive) | -2.14 (inactive) | -0.0718 | -0.0118 | -0.193 (inactive) | -0.03 | -0.877 | -3.81 (inactive) |
